From PubChem BioAssay
PLK1 PBD block: qHTS for Inhibitors of PLK1-PDB (polo-like kinase 1 - polo-box domain): Primary Screen; Plk1 PBD binding of FITC phosphopeptide, fluorescence polarization; Potency, µM, hits mostly inhibitors; hit rate 2.8% among 360,000; further: series mostly up to about 57 µM; nearly all actives have a fitted effect of over 65% in size
IDH1 R132H inh: qHTS for Inhibitors of mutant isocitrate dehydrogenase 1 (IDH1): qHTS; Potency, µM (doses to about 76.6 µM), usual class: inhibitors; Isocitrate dehydrogenase [NADP] cytoplasmic (Homo sapiens), O75874; IDH1-R132H enzyme, NADPH consumption, diaphorase/resazurin fluorescence; hit rate 0.093% among 390,000; further: nearly all actives have a fitted effect of over 65% in size
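IDH1-R132H (0.5 ug/mL) preincubated 30 min with compound, then NADPH (0.016 mM) and alpha-KG (2 mM) added; 80 min at RT, pH 7.5. Remaining NADPH coupled via diaphorase/resazurin to fluorescence (540/590 nm); concentration-response curves normalized to no-enzyme control.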
TrxR1 substrate: qHTS Assay for Substrates of Mammalian Selenoprotein Thioredoxin Reductase 1 (TrxR1): qHTS. Thioredoxin reductase 1, cytoplasmic (Rattus norvegicus), O89049. purified TrxR1 substrate turnover, NADPH consumption readout. Potency, µM (top dose mostly 114 µM). hit rate 0.01% among 390,000. AID 588456, 2011; further: nearly all actives have a fitted effect of over 50% in size
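Rat TrxR1, dispensed at 90 nM, was prereduced with 400 uM NADPH (final) for 5 min at ~22 deg C, then incubated with compound 15 min before 400 uM selenite. A first-read NADPH fluorescence drop versus no-compound background flagged substrates.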
TrxR1 inh: qHTS Assay for Inhibitors of Mammalian Selenoprotein Thioredoxin Reductase 1 (TrxR1): qHTS; Thioredoxin reductase 1, cytoplasmic (Rattus norvegicus), O89049; recombinant rTrxR1, NADPH fluorescence consumption, selenite substrate; Potency, µM (highest dose often 114 µM), usual class: inhibitors; hit rate 1% among 390,000; AID 588453, 2011; further: nearly all actives have a fitted effect of over 65% in size
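Rat TrxR1 (90 nM in the dispensed reagent) was pre-reduced with 400 uM NADPH for 5 min at room temperature, then incubated with compound for 15 min. After 400 uM selenite was added, NADPH fluorescence (Ex 340/Em 450 nm) was followed for 8 min.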
VDR inh: Inhibitors of the vitamin D receptor (VDR): qHTS; VDR-SRC2-3 peptide fluorescence polarization, 2 h; Potency, µM, actives largely listed as inhibitors; hit rate 0.93% among 400,000; AID 504847, 2011
Target sequence (P11473 whole entry, looked up): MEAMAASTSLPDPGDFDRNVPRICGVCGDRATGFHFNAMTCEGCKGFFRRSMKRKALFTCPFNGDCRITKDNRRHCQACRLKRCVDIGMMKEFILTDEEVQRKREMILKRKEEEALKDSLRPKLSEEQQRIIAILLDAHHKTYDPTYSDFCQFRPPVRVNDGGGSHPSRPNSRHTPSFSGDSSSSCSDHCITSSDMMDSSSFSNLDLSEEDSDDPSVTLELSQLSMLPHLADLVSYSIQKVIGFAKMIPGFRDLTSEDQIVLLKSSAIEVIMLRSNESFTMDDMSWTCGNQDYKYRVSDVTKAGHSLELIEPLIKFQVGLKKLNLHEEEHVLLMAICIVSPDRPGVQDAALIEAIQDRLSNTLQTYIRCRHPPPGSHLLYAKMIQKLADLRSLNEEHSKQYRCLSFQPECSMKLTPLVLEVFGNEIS
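After 23 nl compound addition and a short centrifugation, plates sat for 2 hours at ambient temperature; polarization of fluorescence then indicated loss of VDR binding to peptide SRC2-3.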
Sfp inh: qHTS Assay for Inhibitors of Bacillus subtilis Sfp phosphopantetheinyl transferase (PPTase). 4'-phosphopantetheinyl transferase ffp (Bacillus subtilis), Q9F4F7. Biochemical Sfp PPTase activity, qHTS. Potency, µM, actives largely listed as inhibitors. hit rate 3.5% among 310,000. AID 1490, 2009;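 further: the enzyme is Sfp with the accession as filed and its product quenches rhodamine fluorescence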
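Sfp 15 nM + cpd, 15 min RT; start w/ rhodamine-CoA 5 uM, BHQ-2-YbbR 12.5 uM (final); 50 mM Hepes pH 7.6, 10 mM MgCl2, 0.01% NP-40, 0.01% BSA; read 525/598 nm at 0 and 30 min.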
Numbers stand for hits; – = inactive; ? = inconclusive; · = no result given; [ ] = dose if it differs, or a comment. A selection: hits, their analogues and other compounds. The true share with any hit is near 5.2%. The call rests on the fitted dose curve; in most records, active means well fitted curve in the direction sought with a large enough effect; inconclusive means small, poorly fitted or top-dose-only effect, or another doubt; inactive means no such curve, though single readings can be large; an effect the other way counts as inactive or inconclusive.

SMILES | PLK1 PBD block | IDH1 R132H inh | TrxR1 substrate | TrxR1 inh | VDR inh | Sfp inh
O=C(O)CCCCCN1C(=O)CCC1=O | – | – | – | – | – | –
CCCCS(=O)(=O)N1CCc2nc(-c3ccccc3)c3c(c2C1)CO[C@@H](C)C3 | · | · | · | · | · | –
C/C(CCc1oc2c(Br)cc(Br)cc2c1-c1ccc(C)o1)=N\O | ? | – | – | 25µM | – | 22µM
COc1ccc(N(Cc2ccccc2)S(=O)(=O)c2cccc(C(=O)NCC3CCCO3)c2)cc1 (stereo not drawn) | – | – | – | – | – | ·
COc1cc(OC)c2c(=O)c(-c3ccc4c(c3)OCO4)coc2c1 | · | · | · | · | – | –
CCc1ccc(NC(=O)Nc2cc(C(=O)O)ccc2N2CC3CC(C2)c2cccc(=O)n2C3)cc1 (stereo not drawn) | – | – | – | – | – | –
O=S(=O)(Nc1cccc2cccnc12)c1ccccc1O | · | · | · | · | · | –
CC(NC(=O)/C(C#N)=C/c1ccc([N+](=O)[O-])o1)c1ccccc1 (stereo not drawn) | 24µM | – | – | 7.9µM | 25µM | –
CC(=O)Nc1ccc(Sc2ccccc2C(=O)Nc2ccc(F)cc2)cn1 | 18.9µM | – | – | – | – | –
Cc1ccc(N(C(=O)c2csnn2)C(C(=O)NC(C)(C)C)c2cccs2)cc1 (stereo not drawn) | – | – | – | – | – | –
COC(=O)c1c(C)oc(C)c1S(=O)(=O)NCC1CC1 | – | – | – | – | – | –
O=S(=O)(c1ccc(NC(=S)NC2CC2)cc1)N1CCOCC1 | ? | – | – | ? | – | –
O=C(N/N=C/c1ccc([N+](=O)[O-])o1)c1cc2c(ccc3ccccc32)o1 | 15µM | – | – | – | – | ?
Cc1ccc(S(=O)(=O)N/N=C/c2ccccc2O)cc1[N+](=O)[O-] | ? | – | – | – | – | –
CCN(CC)S(=O)(=O)c1ccc(Cl)nc1 | – | – | – | – | – | –
OCC1OC([S-])[C@H](O)C(O)C1O.[Au+] (stereo partly drawn) | · | · | · | · | ? | 2.24µM
Cc1ccc(NC(=O)CCS(=O)(=O)c2ccc3c(c2)NC(=O)C(C)S3)cc1Cl (stereo not drawn) | – | – | – | – | – | –
O=C(CN1C(=O)CCSc2ccccc21)Nc1ccccc1F | · | – | – | – | – | ·
CSc1ccc(C(=S)N2CCN(C)CC2)cc1 | 30µM | – | – | – | – | 6.3µM
Cc1cccc(NC(=O)CSc2nc(-c3cccc(C)c3)nc3c2Cc2c(CO)cnc(C)c2O3)c1 | · | – | – | – | – | ·
Cc1cccc(OC(=O)n2c(=S)oc3cc(Cl)ccc32)c1 | 30µM | – | – | – | – | –
CCCNC(=O)Nc1ccc(NC(C)=O)cc1 | 10.6µM | – | – | – | – | –
Cc1ncoc1C(=O)Nc1ncc([N+](=O)[O-])s1 | ? | – | – | – | 89.1µM | –
COc1ccc(-c2cnc3c(c2)CCC3(C#N)C#N)cc1 | – | – | – | – | 79µM | –
Cc1c(Cl)cnc(NC(=O)COC(=O)C(NC(=O)c2ccco2)C(C)C)c1Cl (stereo not drawn) | – | – | – | 50µM | – | –
COc1cc(NS(=O)(=O)c2ccc(N/C=C\C(=O)c3ccc(C)cc3)cc2)nc(OC)n1 | 3.4µM | – | – | – | – | ·
CCOC(=O)C1=C(O)/C(=C/c2ccc(-c3ccccc3C(=O)O)o2)SC1=Nc1ccc(C)cc1 | ? | ? | – | ? | 79µM | –
CC1=NN(c2ccccc2)C(=O)/C1=C\c1cn(-c2ccccc2)nc1C | – | – | – | – | – | –
CCN(CC)C(=S)SCC(=O)c1ccc(F)cc1 | 30µM | – | – | – | – | –
